Structures are written as SMILES. About 83,000 compounds went through this panel and 20% of them were active in at least one assay; those are over-represented in the sample as a whole.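 Growth was measured after 48 h exposure to one concentration of compound in 96-well plates. Values under 10 count as active.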 Active and inactive are the calls of the source.

In this experiment the test system is HL-60(TB) leukemia. In words: NCI-60 one-dose screen, 48 h (100 = growth as untreated, 0 = no growth, -100 = all killed). Particulars: 10 µM unless noted.
Regarding `CC1=C(C(=O)OCC2CCN(C(=O)OC(C)(C)C)CC2)[C@H](c2cccc(Br)c2)C2=C(CC(C)(C)CC2=O)N1`, the growth is -17.1% (active). As for `COc1cc(-c2cn(-c3ccc(Cl)c(Cl)c3)c(=O)[nH]2)cc(OC)c1OC`, the figure is 88.1% (inactive).

Turning to `COc1ccc(Cl)cc1Nc1nc(C(F)(F)F)ccc1C(=O)N/N=C/c1c(Cl)cccc1Cl`, the growth was 48.4% (inactive). For the compound `CCN1C(=O)/C(=c2\sc3n(c2=O)NC2C(N=3)N(CC)C(=O)N2CC)c2ccccc21` (stereo not given), the growth is -4.75% (active). Regarding `CC1OC(C(=O)N2CCN(CCO)CC2)CC1COC1CCCCC1` (stereo not given), the growth was 98.3% [50 µM] (inactive). `Fc1ccc(Cc2ccc(F)cc2)cc1`: the growth is 103% (inactive). As for `O=C(CNC(=O)c1cccc2ccccc12)Nc1ccccc1Oc1ccccc1`, the figure is 7.14% (active); as for `CN1CCN(c2ccc3nc4c(nc3c2C(F)(F)F)C(=O)c2ncccc2C4=O)CC1`, -50.4% (active). Under `CNc1ccc(CSc2ccc(C)cc2)cc1` stands 11.8% (inactive); under `COc1cc(/C=C2\SC(=S)N(/C=C/c3nc4ccccc4[nH]c3=O)C2=O)cc(OC)c1OC`, 70% (inactive). Consider `Cn1cccc1/C=C1\C(=O)Nc2ccccc21`, for which the growth is 103% (inactive). As to `CCOC(=O)NN1CC(O)=C(c2nc(-c3ccc(Br)cc3)cs2)C1=N`, the growth was 98.8% (inactive). As for `COc1ccc2c(c1)OC(N)=C(C#N)C2c1cc(OC)c(OC)c(OC)c1` (stereo not given), the figure is -30.4% (active); as for `O=C(CS(=O)c1oc(-c2cccs2)nc1S(=O)(=O)c1ccc(Br)cc1)c1ccccc1` (stereo not given), 87.9% (inactive). As for `CC(=O)OCCCCCNc1ccccc1`, the growth is 76.3% (inactive). As for `CC(C)[C@@H]1CC[C@]2(CO2)[C@@H]2C(=O)OCC(C(=O)O)=C[C@H]21`, the figure is -12.4% (active); as for `COc1ccc(C(=O)/C=C/c2ccc(C)cc2)cc1S(N)(=O)=O`, 56.2% (inactive); as for `COc1ccc(/C=C(/C(=O)N2CCN(Cc3ccccc3)CC2)c2cc(OC)c(OC)c(OC)c2)cc1O`, 22.9% (inactive).

Regarding `C=CC(=O)N1CCC[C@@H](n2nc(-c3ccc(Oc4ccccc4)cc3)c3c(N)ncnc32)C1`, the growth was 82.5% (inactive). Under `COc1cccc(-c2nc(-c3ccc(NC(=O)C(C)C)cc3)[nH]c2-c2ccnc(Br)c2)c1` stands -23.4% (active); under `Cc1cc(=O)c2c(C)ccc(C)c2[nH]1`, 96.7% (inactive); under `CCCCCCCC/C=C\CCCCCCCCOc1cccc(CC(=O)NCC[N+]2(C)CCCC2)c1`, 49.3% (inactive). As for `C#CCOC(=O)C(N)CS` (stereo not given), the growth was 120% (inactive).

Turning to `c1csc(-c2nc(-c3cc4ccccc4c(N4CCOCC4)n3)cs2)c1`, the growth is 121% (inactive). As for `COc1ccc(C(=S)N2CCN(c3ccc(Cl)cc3)CC2)cc1`, the figure is 89.7% (inactive); as for `N#Cc1ncc(-c2ccc(C(F)(F)F)cc2)c(NC2CCCCCC2)n1`, 6.7% (active); as for `NNc1ccc(Cl)cc1Cl`, 8.29% (active). Regarding `[Cu+].[NH-][C@H]1C[N-]C(=O)[C@H]([C@H]2CCN=C(N)N2)[N-]C(=O)/C(=C\NC(N)=O)[N-]C(=O)[C@H](CNC(=O)C[C@@H](N)CCCN)[N-]C(=O)[C@H](CO)[N-]C1=O`, the growth was 104% (inactive). On to `NS(=O)(=O)c1ccc(-n2ncc3c(NC4CCCCC4)ncnc32)cc1`, for which the growth was 70.7% (inactive). `COc1ccc(C2CC(=O)c3c(nc4ccc(Cl)cc4c3N)C2)cc1` (stereo not given): the growth is 99.1% (inactive). Under `Nc1nc2c(c3ncccc13)C(c1cccc(Cl)c1)Cc1ncccc1-2` (stereo not given) stands -6.22% (active). As for `C=C1CC[C@@H]2[C@](C)(COC(C)=O)[C@H](OC(C)=O)CC[C@@]2(C)[C@@H]1CC(NCc1ccc(F)cc1)C1=CCOC1=O` (stereo not given in full), the figure is -9.52% (active); as for `Nc1c(C(=O)Nc2ccccc2F)sc2nc3c(cc12)CCCC3`, 15.5% (inactive).

As for `COc1ccc(Cc2cnc(NC(=O)c3cc(C)oc3C)s2)cc1`, the growth is -9.34% (active). `COc1ccc(-c2nc(Cl)c3c(C)nn(-c4ccc(F)cc4)c3n2)cc1`: the growth was 98.3% (inactive). As for `COc1cc(NCC(=O)Nc2cc(Nc3cccc(C(F)(F)F)c3)ncn2)c(Cl)c(OC)c1Cl`, the figure is 79.2% (inactive); as for `COc1ccc(/C=N/Nc2nc3ccccc3s2)cc1`, 84.9% (inactive).

For `CS(=O)(=O)Nc1cc(-c2ccc3ncc(C#N)c(Nc4ccc(F)c(Cl)c4)c3c2)cnc1Cl`, the growth was 0.119% (active). For the compound `S=c1nc(CS)[nH]c2ccccc12`, the growth is 101% (inactive). Take `CN1CCN(Cc2ccc(NC(=O)c3[nH]ncc3Nc3ccnc4ccnn34)cc2)CC1`: the growth was 45.5% (inactive).

Values taken from PubChem BioAssay (NCI).
